Dicer inh = human Dicer pre-microRNA cleavage inhibition; z-score at 25 µM; cat-ELCCA pre-miR-21 Dicer processing, chemiluminescence; active compounds read high; 6% of 47,000 active; Q9UPY3; in the data active = z-score above about 3, passing the limit was not always enough;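 also: higher signal means more uncleaved substrate so more Dicer inhibition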
Of the large screens only hits and unclear results are named; the others gave an inactive call. The entries come from a sample that favours hits as a whole.

Cc1ccc(OC(C)CC(=O)O)c([N+](=O)[O-])c1 (centres undefined)	Dicer inh 3.11
OC(c1ccc(C(F)(F)F)cc1)c1cccc(C(F)(F)F)c1 (centres undefined)	none
COc1ccc(C(=O)CSc2n[nH]c(-c3ccco3)n2)cc1C	Dicer inh 5.6
CCOC(=O)NC1(NCC(C)C)Oc2ccccc2O1	Dicer inh 6
O=C(c1ccncc1)N(c1ccc2oc(=O)sc2c1)S(=O)(=O)c1ccc(F)cc1	Dicer inh 3.2
O=C(ON=C1CCCCCCCCCCC1)c1cccs1	none
CCOC(=O)C1=C(C)Nc2ncnn2C1c1ccc(O)cc1 (centres undefined)	none
COc1ccccc1/C=C/c1nc2ccccc2n1C	none
CSc1nnc2c(n1)OC(c1cccs1)N(C(C)=O)c1ccccc1-2 (centres undefined)	none
O=C(c1ccccc1I)n1ccc2ccccc21	none
CCOC(=O)NC(=S)Nc1ccc(C(C)(C)C)cc1NC(=S)NC(=O)OCC	none
COc1ccc([N+](=O)[O-])cc1-c1ccn(S(=O)(=O)c2ccc(Cl)cc2)n1	none
COC(=O)C1=C(C)Nc2nc3ccccc3n2C1c1ccc(OCc2ccccc2)cc1 (centres undefined)	none
Cc1ccc(C(=O)CSc2n[nH]c(-c3ccco3)n2)cc1C	none
CCOc1ccc(S(=O)(=O)n2c(C)nc3ccccc32)cc1	none
O=C(c1cccnc1)N(c1ccc2oc(=O)sc2c1)S(=O)(=O)c1ccc(Cl)cc1	Dicer inh 10
CC1=CC(C)(C)N(C(=O)CSc2nncn2C)c2ccccc21	none
C#CCSc1n[nH]c(=O)n1-c1ccc(OCc2ccccc2)cc1	none
Cc1ccc(-c2noc(CSc3nnc(C)n3-c3ccccc3)n2)cc1	none
Cc1cc(C)c(Nc2nc(-c3c(-c4ccccc4)noc3C)cs2)c(C)c1	none
CCOC(=O)N=Nc1c(O)[nH]c2ccc(F)cc12	none
O=c1ccc(-c2ccc(Br)s2)n[nH]1	none
O=C(O)c1ccccc1S(=O)(=O)c1ccccc1C(=O)O	none
O=c1[nH]nc(-c2ccccc2)c2ccccc12	none
CCOC(=O)C1=C(C)Nc2nnnn2C1c1ccc(OC)c(OC)c1 (centres undefined)	none
CC1/C(=N\O)CC(c2ccc([N+](=O)[O-])cc2)NC1c1ccc([N+](=O)[O-])cc1 (centres undefined)	none
Cc1nc(-c2ccc(C(F)(F)F)cc2)sc1Br	Dicer inh 18
CN(C)/C=C/C(=O)c1ccc(Br)s1	none
Cc1nc(-c2ccc(NS(=O)(=O)c3ccc(Oc4cccc(Cl)c4C#N)cc3)cc2)cs1	none
N#Cc1c(NC(=O)CSc2ccc(Cl)cc2)sc2c1CCC2	none
O=C1c2c(O)cccc2Cc2cccc(O)c21	none
CCC12CN3CC(CC)(CN(C1)C3c1ccccc1)C2=O (centres undefined)	Dicer inh 5.5
Cc1nnc(SCC(=O)c2c[nH]c3ccccc23)n1-c1ccccc1	Dicer inh 4.3
COc1ccc(NC(=O)c2cnn3c2NC(c2cccs2)CC3C(F)(F)F)cc1OC (centres undefined)	none
CSC(=CC(=O)c1ccc(Cl)cc1)SC	none
Clc1ccc(OCc2nc3c4cnn(Cc5ccccc5)c4ncn3n2)cc1	none
O=C1c2ccccc2C(=O)N1CC1CN(CC(O)C(F)(F)F)CCO1 (centres undefined)	none
Cc1ccc(-c2nnc(Nc3cccc(O)c3)c3ccccc23)cc1S(=O)(=O)N(C)C	none
C[C@]12CC[C@@H](O)CC1CCC1C2CC[C@](C)(C(=O)O)C1/C=C1/Nc2ccccc2C1=O (some centres undefined)	none
CS(=O)(=NS(=O)(=O)c1ccccc1C(F)(F)F)c1ccc(Cl)cc1 (centres undefined)	none
N/C(CS(=O)(=O)Cc1cccc(C(F)(F)F)c1)=N\O	none
COc1cccc(C2C3=C(CC(C)(C)CC3=O)Nc3ccc4ccccc4c32)c1 (centres undefined)	none
C#Cc1cccc(NC(=O)c2ccccc2)c1	none
Cc1c(C#N)c(SCc2c(F)cccc2Cl)nc2ccccc12	none
CCCCCCOc1ccc(OC(=O)c2ccncc2)cc1	Dicer inh 8.88
O=C1CC(c2ccccc2)CC(=O)N1c1ccc(N2CCOCC2)cc1	none
COc1ccc(C(=O)Oc2ccc(Cl)c3cccnc23)cc1OC	Dicer inh 4.5
O=C(NCC1CN(Cc2ccccc2)CCO1)c1ccc(N2CCOCC2)nc1 (centres undefined)	none
Nc1nnc(SCC(=O)Nc2ccccc2)s1	none
Nc1nc(-c2ccncc2)ncc1S(=O)(=O)c1ccc(C(F)(F)F)cn1	none
CCCCOC(=O)C1=C(C)NC2=C(C(=O)CC(C)(C)C2)C1c1cccc(Br)c1 (centres undefined)	none
CCOc1ccc(-c2nc(C#N)c(N3CC(C)OC(C)C3)o2)cc1 (centres undefined)	none
Cc1ccc(S(=O)(=O)NNC(=S)Nc2ccc(Cl)cc2)cc1	Dicer inh 6.1
O=[N+]([O-])c1ccc(S(=O)(=O)c2ccccc2)nc1S(=O)(=O)c1ccccc1	none
O=c1[nH]nc(Cc2ccccc2)c2ccccc12	Dicer inh 3.98
CC1=C(C(=O)OC(C)C)C(c2ccc(F)cc2)n2c(nc3ccccc32)N1 (centres undefined)	none
Cc1[nH]c2ccccc2c1C(=O)CSc1nnc(-c2cccs2)n1C	none
Cc1ccccc1NCc1c(C#N)c2ccccc2n1C	Dicer inh 3.5
CCc1ccc(C(=O)CSc2nc3nc(C)cc(C)c3c(=O)[nH]2)cc1	none
COc1ccc(-c2c(C)nn3c(-c4ccccc4)cc(C)nc23)cc1OC	none
